Data from PubChem BioAssay.

biological target: E3 ubiquitin-protein ligase XIAP (Homo sapiens) (UniProt P98170); experiment: XIAP binders, primary screen, biophysical, small-molecule microarray, fluorescence 635 nm (AID 1181); details: small-molecule microarray binding, higher = more signal;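 further: score merges 667 nm emission and signal to noise over triplicate slides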
Sequence (P98170 whole entry, looked up): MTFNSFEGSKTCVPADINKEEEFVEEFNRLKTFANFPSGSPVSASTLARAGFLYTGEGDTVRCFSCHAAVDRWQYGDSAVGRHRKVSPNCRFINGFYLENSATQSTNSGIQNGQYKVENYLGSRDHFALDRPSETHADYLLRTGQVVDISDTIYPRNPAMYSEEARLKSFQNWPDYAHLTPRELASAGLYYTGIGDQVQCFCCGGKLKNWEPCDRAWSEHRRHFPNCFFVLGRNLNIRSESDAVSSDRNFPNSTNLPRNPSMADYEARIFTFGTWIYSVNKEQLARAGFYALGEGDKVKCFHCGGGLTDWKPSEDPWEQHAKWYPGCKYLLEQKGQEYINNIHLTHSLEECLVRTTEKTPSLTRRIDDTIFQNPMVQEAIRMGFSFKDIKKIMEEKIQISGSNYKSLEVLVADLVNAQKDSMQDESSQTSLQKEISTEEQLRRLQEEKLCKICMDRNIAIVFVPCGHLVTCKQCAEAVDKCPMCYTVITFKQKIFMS

Row | Structure (SMILES) | composite z-score
1 | O=C1NC(=O)C2C1C=CC(C(O)c1cc(C(F)(F)F)cc(C(F)(F)F)c1)N2Nc1ccccn1 (stereo not given) | -0.152
2 | C=C(/C(=C/C[C@H](OC(C)=O)c1ccccc1OCCO)c1cnc2ccccc2c1)C(C)C | -0.238
3 | COC(=O)[C@H](Cc1ccccc1)N1CC2=C[C@@H](C3CC3)n3c(=O)n(C)c(=O)n3[C@H]2[C@@H]1[C@@H](O)Cc1ccccc1 | -0.142
4 | CC(=O)n1cc(C(O)C2C=CC3C(=O)N(c4ccccc4)C(=O)C3N2Nc2ccc([N+](=O)[O-])cc2)c2ccccc21 (stereo not given) | -0.0391
5 | CN1C=C(C(=O)OCCS(C)(=O)=O)C(C(=O)OCCS(C)(=O)=O)=CC(c2ccc(CO)cc2)=CC1C1CC1 (stereo not given) | -0.359
6 | COC(=O)[C@]1(CCC(=O)OC(C)(C)C)N=C(c2ccc(OCCCO)cc2)O[C@@H]1c1ccccc1CN=[N+]=[N-] | -0.0773
7 | C=CCNC(=O)[C@@H]1[C@H]2C(=O)O[C@H](c3ccccc3)[C@H](c3ccccc3)N2[C@H](c2ccc(OCCO)cc2)[C@@]12C(=O)Nc1ccc(C#CCC(C(=O)OC)C(=O)OC)cc12 | 0.132
8 | COC(=O)C(CC#Cc1ccc2c(c1)[C@]1(C(=O)N2)[C@H](c2ccc(OCCO)cc2)N2[C@H](c3ccccc3)[C@H](c3ccccc3)OC(=O)[C@H]2[C@@H]1C(=O)N1CCc2cc(OC)c(OC)cc2C1)C(=O)OC | -0.227
9 | NC(=O)N1C(=O)C2C(C1=O)C1C=C(c3ccc(CO)cc3)C2C(c2cccs2)N1Cc1cccc(OC(F)(F)F)c1 (stereo not given) | 0.278
10 | C=CCC(OC(C)=O)[C@@H]1[C@@H](N(Cc2ccc(-c3ccccc3)cc2)C(=O)c2cccc3ccccc23)c2cc(OCCCO)ccc2N1C(=O)c1ccc(-c2ccccc2)cc1 (stereo not given in full) | -0.411
